# Experimental data: PubChem BioAssay
# Records with an inconclusive call do not appear. Active and inactive are the calls of the source.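 The calls were made as follows, unless noted: active = viability at or below 10% of carrier control in both of two separate runs; inconclusive = viability at or below 10% in only one of the two runs; inactive = the rest.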
# Columns and labels:
# [1] = Her2 expression decrease, cell viability multiplex – SKBR3 breast tumor cells, AlphaScreen, ATP viability, primary screen (AID 461;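 active = Her2 level under about 52% in both replicate screens, with viability over 70% of control, limit read from the data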;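 as to Her2 level: lower value means less Her2 protein in the cells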;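 as to viability: percent of carrier control wells set as 100% viability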); conditions: SKBR3 Her2 protein level, 18-24 h, measured here: SKBR3 viability, ATP luminescence, at 10 µM
# [2] = biological target: Receptor tyrosine-protein kinase erbB-2 (Homo sapiens) (UniProt P04626); assay: as above; conditions: 18-24 h, at 10 µM, stronger effect = lower value
# Receptor tyrosine-protein kinase erbB-2 (Homo sapiens), sequence (P04626 whole entry, looked up): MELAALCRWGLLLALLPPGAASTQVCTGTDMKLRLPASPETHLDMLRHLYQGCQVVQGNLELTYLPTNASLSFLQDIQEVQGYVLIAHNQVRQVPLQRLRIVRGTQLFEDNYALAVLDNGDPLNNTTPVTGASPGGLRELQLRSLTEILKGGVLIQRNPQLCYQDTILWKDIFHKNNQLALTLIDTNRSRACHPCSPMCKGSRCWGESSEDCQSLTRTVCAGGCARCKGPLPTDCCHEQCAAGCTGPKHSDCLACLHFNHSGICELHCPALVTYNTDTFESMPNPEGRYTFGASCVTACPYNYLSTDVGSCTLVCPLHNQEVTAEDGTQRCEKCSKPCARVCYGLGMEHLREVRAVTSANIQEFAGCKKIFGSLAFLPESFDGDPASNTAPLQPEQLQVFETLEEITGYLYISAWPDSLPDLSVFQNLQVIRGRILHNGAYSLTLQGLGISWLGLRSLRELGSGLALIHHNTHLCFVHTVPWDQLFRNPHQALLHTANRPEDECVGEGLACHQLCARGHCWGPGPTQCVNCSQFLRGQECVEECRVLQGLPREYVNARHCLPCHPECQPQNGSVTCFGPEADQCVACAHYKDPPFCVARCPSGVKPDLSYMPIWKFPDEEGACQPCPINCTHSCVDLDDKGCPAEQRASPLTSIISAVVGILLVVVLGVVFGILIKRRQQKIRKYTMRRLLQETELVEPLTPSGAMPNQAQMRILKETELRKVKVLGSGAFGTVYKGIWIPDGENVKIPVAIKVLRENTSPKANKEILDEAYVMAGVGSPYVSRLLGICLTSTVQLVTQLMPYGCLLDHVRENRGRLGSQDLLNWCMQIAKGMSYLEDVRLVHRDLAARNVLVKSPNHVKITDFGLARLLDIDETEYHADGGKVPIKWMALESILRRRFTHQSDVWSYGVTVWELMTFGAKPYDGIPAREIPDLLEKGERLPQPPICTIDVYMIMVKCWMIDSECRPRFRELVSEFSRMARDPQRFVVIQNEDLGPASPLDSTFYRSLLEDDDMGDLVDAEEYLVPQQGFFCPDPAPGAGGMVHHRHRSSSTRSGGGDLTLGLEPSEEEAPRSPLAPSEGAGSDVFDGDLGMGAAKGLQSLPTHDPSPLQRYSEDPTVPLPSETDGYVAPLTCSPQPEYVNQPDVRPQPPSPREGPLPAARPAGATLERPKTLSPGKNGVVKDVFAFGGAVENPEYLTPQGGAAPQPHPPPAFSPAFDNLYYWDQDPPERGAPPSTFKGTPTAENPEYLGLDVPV
# [3] = reduced viability of SK-BR-3 breast cancer cells – cell-based, 24 h, human, pilot screen (AID 572); conditions: SK-BR-3 viability, CellTiter-Glo luminescence, at 10 µM, stronger effect = lower value;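 also: compound exposure lasted between 18 and 24 h rather than exactly 24 h; 100% = carrier-treated control wells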
# [4] = HUVEC growth inhibition – cell-based, human, primary screen (AID 575;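 active = viability at or below 30% in both replicate assays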;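 also: 100% = median of untreated cell wells with 0.1% DMSO on each plate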); conditions: HUVEC proliferation, CellTiter-Glo luminescence, 72 h; at 10 µM; stronger effect = lower value
# [5] = H69AR cell proliferation blockers – human, duplicate replicates, primary screen (AID 580;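 active = viability at or under a set limit in both replicates, limit being median viability minus 3 SD, cut at about 48% in these data, passing the limit was not always enough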;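 also: 100% = mean luminescence of untreated wells and 0% = no signal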); conditions: H69AR lung tumor cells viability, ATP luminescence, 72 h; at 10 µM; stronger effect = lower value
# [6] = MRP1 drug-resistance reversers in H69AR cells – cell-based, doxorubicin co-treatment, pilot screen (AID 601;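 active = viability loss from added drug above about 55%, and viability with drug at most 40%, in both replicates, limit read from the data, passing the limit was not always enough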); conditions: CellTiter-Glo, 72 h, at 10 µM; for differential viability (reversal): stronger effect = higher value
# [7] = yeast transport mutant growth inhibition pilot in 384-well plates, post-Golgi transport modulator project (AID 636; in the data active = inhibition above about 31%); conditions: absorbance 615 nm, about 18 h, stronger effect = higher value
# [8] = growth suppression of yeast trafficking mutant, preliminary HTS, modulators of trafficking downstream of Golgi apparatus project, 1536-format plate, OD 615 nm (AID 637; in the data active = inhibition above about 30%); conditions: yeast transport mutant growth, absorbance 615 nm, 18 h; stronger effect = higher value
# [9] = S. cerevisiae growth inhibition in permissive medium (OD615), pilot counter-assay for S. cerevisiae lifespan shortening project, permissive growth control (AID 705;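 active = growth inhibition above 25% in both replicates, a cutoff set 3 SD above the mean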); conditions: OD615, 24 h, at 10 µM, stronger effect = higher value
# [10] = S. cerevisiae growth inhibition in restrictive medium, OD615, pilot screen, restrictive growth control, yeast lifespan reduction project (AID 706;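 active = growth inhibition above a set limit, 3 SD over mean compound inhibition, in both replicates, cut at about 43% in these data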;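 also: modified DeaD lifespan yeast strain shifted to restrictive glucose medium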); conditions: OD615, 48 h, at 10 µM, stronger effect = higher value
# [11] = doxorubicin toxicity protection in MRP-1 cells – H69AR cells, CellTiter-Glo, duplicate, MRP-1 activator project, pilot screen (AID 807;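 active = viability increase at or above a cutoff of the median across tested compounds plus 3 SD, cut at about 8.5% in these data, passing the limit was not always enough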;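 also: compound pretreatment 18-22 h then 72 h combined with doxorubicin; 0% = doxorubicin alone and 100% = vehicle without doxorubicin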); conditions: H69AR viability with doxorubicin, CellTiter-Glo luminescence; at 10 µM; stronger effect = higher value
# [12] = viability of HCT116 without oncogenic beta-catenin – human colon tumor cells, pilot screen (AID 823;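 active = cell viability at or below a set limit in both duplicate runs, the limit being the all-compound median minus 4 SD, cut at about 23% in these data, passing the limit was not always enough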;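 also: 0% = wells killed by 20 µM Hyamine and 100% = untreated DMSO cell wells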); conditions: HCT116 beta-catenin knockout viability, CellTiter-Glo, 60 h; at 10 µM; stronger effect = lower value
# [13] = viability of PTEN-null HCT116 cells – cell-based, HCT116 clonal line, CellTiter-Glo, pilot screen (AID 824;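 active = viability at or below 27.92% in each of two runs, the all-compound median minus 4 SD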;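 also: 0% = 20 µM Hyamine control and 100% = vehicle cell control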); conditions: HCT116 PTEN-deleted viability, 60 h, at 10 µM, stronger effect = lower value
# [14] = RAM pathway blockade in budding yeast – dse1pr::URA3 reporter, 5-FOA selection, pilot screen (AID 869;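 active = inhibition over a set limit, the all-compound mean plus 3 SD, in both replicate runs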;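 also: 0% = DMSO wells with no growth and 100% = 10 µM 1-NA-PP1 with full growth; RAM network block rescues cells from 5-FOA so hits raise OD615 growth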); conditions: S. cerevisiae dse1pr::URA3 5-FOA growth, OD615, 2 d; at 10 µM; stronger effect = higher value; strain carries analog-sensitive mutant Cbk1 kinase
# [15] = RAM signaling pathway blockade in yeast – S. cerevisiae, Pdr1DBD-CYC8 efflux-inhibited sensitized strain, primary screen (AID 1298;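 active = RAM network inhibition above 8.4% in each of two replicates, 3 SD over the compound average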;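 also: 0% = DMSO untreated cells without growth and 100% = 10 µM 1-NA-PP1 full growth; higher means more yeast growth rescued from 5-FOA killing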); conditions: S. cerevisiae cbk1-as DSE1-URA3 strain, 5-FOA growth OD615, 2 d; at 50 µM; stronger effect = higher value
# [16] = H69AR cells + 2 uM doxorubicin, measured here: viability with 2 uM doxorubicin, stronger effect = lower value
# [17] = H69AR cells, compound alone cytotoxicity
SMILES,viability [1],Her2 level [2],viability [3],viability [4],viability [5],differential viability (reversal) ([6]; H69AR cells + 2 uM doxorubicin),"viability [6, 16]","viability [6, 17]",inhibition [7],inhibition [8],growth inhibition [9],growth inhibition [10],viability increase [11],viability [12],viability [13],inhibition [14],RAM network inhibition [15]
Cc1ccc(Cn2c(=O)c3ccccc3n3c(CCC(=O)O)nnc23)cc1,107%,100% (inactive),107% (inactive),92.5% (inactive),98.9% (inactive),7.02% (inactive),91.9%,98.9%,-5.07% (inactive),0.33% (inactive),2.68% (inactive),7.7% (inactive),-1.33% (inactive),107% (inactive),98.7% (inactive),2.29% (inactive),6.3% (inactive)
O=C(Nc1cccc(F)c1)C1C2C=CC3(CN(CCCN4CCOCC4)C(=O)C13)O2 (stereo not given),96%,104% (inactive),96% (inactive),89.4% (inactive),103% (inactive),20.3% (inactive),83.1%,103%,-2.27% (inactive),-3.11% (inactive),1.12% (inactive),1.81% (inactive),0.8% (inactive),106% (inactive),106% (inactive),0.595% (inactive),2.03% (inactive)
Cc1nnc(SCCn2c(N3CCC(Cc4ccccc4)CC3)nc3c2c(=O)[nH]c(=O)n3C)s1,82.5%,93.5% (inactive),82.5% (inactive),78.1% (inactive),79.4% (inactive),8.24% (inactive),71.1%,79.4%,-5.21% (inactive),-5.56% (inactive),-2.44% (inactive),5.62% (inactive),-4.95% (inactive),78.6% (inactive),75.7% (inactive),3.93% (inactive),5.98% (inactive)
Cc1cc(C)cc(N2C(=O)CC(N3CCOCC3)C2=O)c1 (stereo not given),104%,84% (inactive),104% (inactive),100% (inactive),191% (inactive),98.5% (inactive),92.2%,191%,-1.89% (inactive),0.82% (inactive),-9.16% (inactive),-2.19% (inactive),-0.95% (inactive),102% (inactive),92.5% (inactive),0.41% (inactive),0.87% (inactive)
Cc1cc(OCC(=O)NCCO)cc(C)c1Cl,99%,120% (inactive),99% (inactive),76% (inactive),96.4% (inactive),8.84% (inactive),87.6%,96.4%,1.56% (inactive),-1.67% (inactive),-15% (inactive),0.385% (inactive),-0.21% (inactive),99.1% (inactive),99.6% (inactive),1.37% (inactive),6.24% (inactive)
CC1CCC(NC(=O)Cn2ncc3ccccc32)CC1 (stereo not given),106%,108% (inactive),106% (inactive),107% (inactive),95.5% (inactive),7.93% (inactive),87.6%,95.5%,-3.47% (inactive),-8% (inactive),-9.46% (inactive),1.29% (inactive),-0.27% (inactive),97.9% (inactive),100% (inactive),1.21% (inactive),1.78% (inactive)
COc1ccc(S(=O)(=O)Cc2ccc(C(=O)N3CCOCC3)o2)cc1,106%,126% (inactive),106% (inactive),94.2% (inactive),99.5% (inactive),-1.56% (inactive),101%,99.5%,0% (inactive),-0.83% (inactive),-4.55% (inactive),-13.3% (inactive),-0.14% (inactive),111% (inactive),99.2% (inactive),0.96% (inactive),1.62% (inactive)
O=P(O)(CN1CCCCCC1)CN1CCCCCC1,93%,97.5% (inactive),93% (inactive),96.6% (inactive),107% (inactive),7.6% (inactive),99.2%,107%,-2.84% (inactive),-0.82% (inactive),-16.8% (inactive),-8.96% (inactive),1.45% (inactive),98.3% (inactive),105% (inactive),0.24% (inactive),4.85% (inactive)
COc1ccc(-n2ncc3c(N4CCC(C)CC4)ncnc32)cc1,100%,106% (inactive),100% (inactive),56.2% (inactive),76.6% (inactive),35.3% (inactive),41.2%,76.6%,-4% (inactive),3% (inactive),-1.23% (inactive),-0.39% (inactive),-2.39% (inactive),101% (inactive),93.6% (inactive),1.94% (inactive),1.63% (inactive)
Cc1cc(=O)oc2c1c(C)nn2-c1ccc(C(=O)OC(C)C)cc1,83.5%,83.5% (inactive),83.5% (inactive),99% (inactive),96.9% (inactive),2.41% (inactive),94.5%,96.9%,-0.13% (inactive),1.15% (inactive),-4.51% (inactive),3.34% (inactive),-3.1% (inactive),97.3% (inactive),87.4% (inactive),0.78% (inactive),1.04% (inactive)
